Assay results: PubChem BioAssay (Tox21)
Results filed as inconclusive are left out. The source made the active and inactive calls. Calls come from the whole dose curve; as a rule, active = well fitted activation curve with a large enough effect in the repeat runs; inconclusive = weak or mixed curves; inactive = no such curve, though single readings can be large or run the other way. Non-standard residues stand in square brackets, D forms with d. Residues, ends and D or L forms follow the SMILES beside them. *: point of attachment. Sta = CC(C)C[C@H](N)[C@@H](O)CC(=O)O; Isovaleryl = CC(C)CC(=O)*

These molecules were tested against Nuclear receptor subfamily 1 group I member 2 (Rattus norvegicus) (UniProt Q9R1A7) (assay: Rat pregnane X receptor (rPXR) activation by small molecules, qHTS assay (AID 1346983; note: nearly all actives have a fitted effect of over 20% in size)). Details: rPXR luciferase reporter cells, One-Glo luminescence, 24 h; max activation: hits give high values.
From the text: National Center for Advancing Translational Sciences [NCATS] NIH Chemical Genomics Center [NCGC] U.S. Environmental Protection Agency [EPA] National Institutes of Environmental Health Sciences [NIEHS] National Toxicology Program [NTP] Assay overview: The Pregnane X receptor (PXR), a ligand activated nuclear receptor plays a critical role in the regulation of genes involved in drug metabolism and transporters. PXR binds xenobiotics and when compounds interact with PXR produces enhanced expression of CYP3A genes. In humans PXR activation and CYP3A4 induction can be problematic due to their interactions with co-medicated drugs and decrease their efficacy or increase their own metabolism. However, there are known species-specific differences with regard to PXR activation that should be taken into account when animal PXR data are extrapolated to humans. A cell based rat PXR (rPXR) assay (developed by Puracyp, Inc., CA) was used to assess the activation of rPXR.
Assay Protocol Summary: rPXR cells were dispensed at 2,000 per well in 5uL of assay medium into white, solid-bottom 1536-well plates using a Multidrop Combi dispenser (Thermo Scientific). The assay plates were incubated at 37 C for 5hr before transferring 23 nL of test compounds dissolved in DMSO and positive control via Pintool station (Wako). The assay plates were incubated at 37 C for 24 hr. Then 5ul One-Glo assay reagent (Promega) was added to each plate by a Flying Reagent Dispenser (FRD, Aurora Discovery) and following 30 min incubation at room temperature, luciferase activity was quantified on a ViewLux plate reader (Perkin Elmer).
% is set by controls: 0 for no effect and ±100 for the full control effect; potency is the fitted concentration of half-maximal effect.

Sequence of Nuclear receptor subfamily 1 group I member 2 (Rattus norvegicus) (Q9R1A7 whole entry, looked up): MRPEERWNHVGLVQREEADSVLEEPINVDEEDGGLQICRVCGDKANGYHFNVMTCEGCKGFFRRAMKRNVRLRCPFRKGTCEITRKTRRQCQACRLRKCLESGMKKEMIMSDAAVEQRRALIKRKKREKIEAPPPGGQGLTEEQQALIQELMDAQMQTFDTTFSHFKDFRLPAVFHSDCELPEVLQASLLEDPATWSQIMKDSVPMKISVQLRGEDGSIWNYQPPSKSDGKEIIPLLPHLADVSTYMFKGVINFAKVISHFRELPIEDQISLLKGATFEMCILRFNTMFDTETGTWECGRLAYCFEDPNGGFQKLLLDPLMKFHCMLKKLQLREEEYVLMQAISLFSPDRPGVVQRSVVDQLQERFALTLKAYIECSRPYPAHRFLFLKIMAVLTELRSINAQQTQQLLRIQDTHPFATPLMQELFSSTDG

Structure (SMILES) | max activation | Potency
NS(=O)(=O)c1cc2c(cc1C(F)(F)F)NCNS2(=O)=O | -2.82% (inactive) | 
COc1cc2nc(N3CCN(C(=O)C4CCCO4)CC3)nc(N)c2cc1OC (stereo not given) | 0.468% (inactive) | 
C[C@@H](CN1CC(=O)NC(=O)C1)N1CC(=O)NC(=O)C1 | -0.624% (inactive) | 
CNCCc1ccccn1 | -1.65% (inactive) | 
CN(C)CCC[C@@]1(c2ccc(F)cc2)OCc2cc(C#N)ccc21 | -1.39% (inactive) | 
CN(C)CCc1c[nH]c2ccc(CS(=O)(=O)N3CCCC3)cc12 | -1.76% (inactive) | 
COc1cc(OC)cc(OC)c1 | -1.98% (inactive) | 
COc1ccc2cc(CCC(C)=O)ccc2c1 |  | 8.91 µM (active)
NCC1CCC(C(=O)Oc2ccc(CCC(=O)O)cc2)CC1 (stereo not given) | -5.61% (inactive) | 
CN(C)CCc1c[nH]c2ccc(C[C@H]3COC(=O)N3)cc12 | -1.7% (inactive) | 
CCOC(=O)COc1ccc2c(C)c(CCN(CC)CC)c(=O)oc2c1Cl | 4.23% (inactive) | 
COc1cnc(NS(=O)(=O)c2ccc(N)cc2)nc1 | -1.37% (inactive) | 
N[C@H]1C(O)O[C@H](CO)[C@@H](O)[C@@H]1O (stereo not given in full) | 3.63% (inactive) | 
CC(O)CCCCn1c(=O)c2c(ncn2C)n(C)c1=O (stereo not given) | -1.02% (inactive) | 
COC(=O)N/N=C/c1c[n+]([O-])c2ccccc2[n+]1[O-] | -1.2% (inactive) | 
C[n+]1ccccc1/C=N/O | -0.461% (inactive) | 
CCCCN=C(N)N=C(N)N | -2.74% (inactive) | 
C[C@]12C=CC(=O)C=C1[C@@H](F)C[C@@H]1[C@@H]2[C@@H](O)C[C@@]2(C)[C@H]1CC[C@]2(O)C(=O)CO |  | 12.6 µM (active)
CCOc1ccccc1OCCN[C@H](C)Cc1ccc(OC)c(S(N)(=O)=O)c1 | -6.48% (inactive) | 
CC(C)OC(=O)C(C(=O)OC(C)C)=C1SC=CS1 | 6.37% (inactive) | 

Structure (SMILES) | max activation | Potency
C[C@@H]1NC(=O)[C@@H](N)CNC(=O)[C@H](C2CCNC(N)=N2)NC(=O)/C(=C/NC(N)=O)NC(=O)[C@H](CNC(=O)C[C@@H](N)CCCN)NC1=O (stereo not given in full) | -6.29% (inactive) | 
CN1C(CCl)Nc2cc(Cl)c(S(N)(=O)=O)cc2S1(=O)=O (stereo not given) | -9.91% (inactive) | 
Nc1ccc(C(=O)NCC(=O)O)cc1 | -2.15% (inactive) | 
N=C(N)N1CCc2ccccc2C1 | -0.056% (inactive) | 
C[C@@H]1CC[C@@]2(OC1)O[C@H]1C[C@H]3[C@@H]4CC[C@H]5C[C@@H](O)CC[C@]5(C)[C@H]4CC(=O)[C@]3(C)[C@H]1[C@@H]2C | -0.0535% (inactive) | 
CN1CCN(C(=O)C2CCCCC2)CC1 | -9.64% (inactive) | 
Cc1ccc(S(=O)(=O)NC(=O)NN2CC3CCCC3C2)cc1 (stereo not given) | 1.11% (inactive) | 
CC(C)(C)NCC(O)COc1cccc2c1CCC(=O)N2 (stereo not given) | -2.26% (inactive) | 
CC[C@@]1(c2ccccc2)NC(=O)N(C)C1=O | -0.191% (inactive) | 
C[C@H]1COc2c(C3(N)CC3)c(F)cc3c(=O)c(C(=O)O)cn1c23 | -2.87% (inactive) | 
CCOC(=O)[C@H](CCc1ccccc1)N[C@H]1CS[C@H](c2cccs2)CN(CC(=O)O)C1=O | -2.69% (inactive) | 
CC(C)(Sc1cc(C(C)(C)C)c(O)c(C(C)(C)C)c1)Sc1cc(C(C)(C)C)c(O)c(C(C)(C)C)c1 | -1.55% (inactive) | 
CC(C)CC(=O)N[C@H](C(=O)N[C@H](C(=O)N[C@@H](CC(C)C)[C@@H](O)CC(=O)N[C@@H](C)C(=O)N[C@@H](CC(C)C)[C@@H](O)CC(=O)O)C(C)C)C(C)C (Isovaleryl-VV[Sta]A[Sta]-OH) | -4.42% (inactive) | 
NC(=O)CC[C@@H](N)C(=O)O | 0.0386% (inactive) | 
COc1cc(NS(=O)(=O)c2ccc(N)cc2)ncn1 | -2.45% (inactive) | 
O=C(OOC(=O)c1ccccc1)c1ccccc1 | -2.52% (inactive) | 
CC(C)(C)C(=O)NCCCC(=O)O | -1.4% (inactive) | 
O=C(CCBr)N1CCN(C(=O)CCBr)CC1 | -2.92% (inactive) | 
O=S(=O)(O)c1cc(I)c(O)c2ncccc12 | -0.763% (inactive) | 
O=C(O)P(=O)(O)O | -4.52% (inactive) | 
